{"source": "PubChem BioAssay AID651661", "about": "(Broad Institute, 2012)", "note": "“And” between values parts separate entries of the source, which are not always exact repeats. Identical values can stand only once. Hit rate of the full screen: of about 350,000 compounds, about 2,300 (0.66%) were called active. Shown is part of a subset that was picked to be rich in actives. Values without a mark were called inactive.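 How the source made its calls: active means mean inhibition of at least 50% after viability correction, with every replicate also passing that limit; inconclusive means mean reaches 50% but only one of two replicates passes; inactive means the rest.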"}
{"assay": "EWS/Fli-driven NR0B1 reporter inhibitors, primary screen, A673 cells, NR0B1 luciferase, luminescence, MLPCN library (AID 651661);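 further: firefly luciferase signal divided by Alamar Blue viability fluorescence both relative to DMSO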", "conditions": "viability-normalised, at 12.6 µM, stronger effect = higher value"}
{"smiles": "C[C@]12CC[C@H](O)C[C@H]1CC[C@@H]1C2CC[C@]2(C)[C@@H](C3=CC(=O)OC3)[C@@H](O)C[C@]12O", "note": "(stereo not given in full)", "inhibition": "64.9% (active)"}
{"smiles": "COC(=O)[C@H]1[C@H](CO)[C@H]2Cn3c(ccc(-c4cccc(F)c4)c3=O)[C@@H]1N2Cc1ccccc1", "inhibition": "-28.1%"}
{"smiles": "C[C@]12CCC3C(CC[C@H]4C[C@@H](O)CC[C@]34C)C1CC[C@@H]2O", "note": "(stereo not given in full)", "inhibition": "-5.07%"}
{"smiles": "O=C(NC[C@@H]1CC[C@H]2NC[C@H]2O1)C1CCCC1", "inhibition": "-22.4%"}
{"smiles": "CCN(CC)C(=O)[C@@H]1C=C2c3cccc4[nH]c(Br)c(c34)C[C@H]2N(C)C1", "inhibition": "-3.36%"}
{"smiles": "C[C@H]1CN([C@@H](C)CO)C(=O)CCCn2nncc2CO[C@H]1CN(C)C(=O)Oc1cccc2ccccc12", "inhibition": "-6.63% and -4.29% and 4.35%"}
{"smiles": "O=C1NC(=O)N(Cc2ccco2)C(=O)/C1=C\\c1ccc(-c2ccc(F)cc2)o1", "inhibition": "20%"}
{"smiles": "Cc1cc(N2CCNC[C@@H]2C)ccc1N1CC[C@H](O)C1", "inhibition": "-8.38%"}
{"smiles": "O=c1[nH]c2ccccc2n1C1CCN(C(c2ccccc2)c2nnnn2Cc2ccccc2)CC1", "note": "(stereo not given)", "inhibition": "21.9%"}
{"smiles": "COc1cccc(-c2nc3ccc(N4CCN(C)CC4)cc3[nH]2)c1", "inhibition": "54% (active)"}
{"smiles": "COc1ccc(C#Cc2ccc([C@H]3[C@H](CO)N4CCCCN(C(=O)Cc5ccccc5)C[C@@H]34)cc2)cc1", "inhibition": "-12.7%"}
{"smiles": "CCC(C)NC1(c2ccccc2)CCCCC1", "note": "(stereo not given)", "inhibition": "-1.85%"}
{"smiles": "C[C@@H]1CN([C@H](C)CO)C(=O)CCCn2cc(nn2)CO[C@@H]1CN(C)C(=O)Oc1cccc2ccccc12", "inhibition": "4.15%"}
{"smiles": "OC[C@@H]1[C@H]2c3ccccc3NC[C@H]2N1Cc1cccnc1", "inhibition": "3.74%"}
{"smiles": "O=C1NC(=O)N(CCc2ccc(F)cc2)C(=O)/C1=C/C=C/c1ccccc1", "inhibition": "66.1% (active)"}
{"smiles": "O=C(NCC1=C(c2ccc3ccccc3c2)C[C@@H]2CC[C@H]1N2Cc1ccco1)c1cccs1", "inhibition": "2.23%"}
{"smiles": "COC1C(O)C(C)OC(OC2CCC3(C=O)C(CCC4C3CCC3(C)C(C5=CC(=O)OC5)CCC43O)C2)C1O", "note": "(stereo not given)", "inhibition": "61.9% (active)"}
{"smiles": "COC(=O)C[C@@H]1CC[C@@H]2NC[C@@H](O)COC[C@H]2O1", "inhibition": "-11.3%"}
{"smiles": "CCOC(=O)[C@]12Cc3ccccc3[C@H]1N(C1CCCCC1)C(=O)c1cc(OC)ccc12", "inhibition": "56.3% (active)"}
{"smiles": "CC1C(=O)OC2CCN3CC=C(COC(=O)C(C)(O)C1(C)O)C23", "note": "(stereo not given)", "inhibition": "0.572%"}
{"smiles": "CCOC(=O)[C@]12Cc3cc(OC)ccc3[C@H]1N(C(C)C)C(=O)c1ccccc12", "inhibition": "16.8%"}
{"smiles": "Brc1ccc2c(c1)CNCc1cnnn1-2", "inhibition": "-10.6%"}
{"smiles": "CN(C)CC1Oc2ccccc2OC1(O)c1ccccc1", "note": "(stereo not given)", "inhibition": "55.9% (active)"}
{"smiles": "Cc1nc2ccc(N3CCN(C)CC3)cc2nc1C", "inhibition": "1.28%"}
{"smiles": "O=C(O)COc1ccccc1/C=C1\\C(=O)NC(=O)N(CCC2=CCCCC2)C1=O", "inhibition": "2.19%"}
{"smiles": "COc1cc(OC)cc(C(=O)NCCN2CCC3(CC2)C(=O)NCN3c2ccccc2)c1", "inhibition": "-1.8%"}
{"smiles": "O=C(O)[C@@H]1[C@@H](CO)[C@@H]2Cn3c(ccc(-c4ccccc4F)c3=O)[C@H]1N2C(=O)c1cccnc1", "inhibition": "-3.75%"}
{"smiles": "CC(=O)NCC1=C(c2ccc3ccccc3c2)C[C@@H]2CC[C@H]1N2Cc1ccco1", "inhibition": "9.45%"}
{"smiles": "C[C@]12CCC3C(CC[C@H]4C[C@@H](O)CC[C@]34C)C1C[C@@H](O)[C@H]2O", "note": "(stereo not given in full)", "inhibition": "0.611%"}
{"smiles": "O=c1[nH]c2ccccc2n1C1CCN(C(c2ccnc3ccccc23)c2nnnn2Cc2ccccc2)CC1", "note": "(stereo not given)", "inhibition": "6.09%"}
